From PubChem BioAssay (EPA / NIEHS) come the findings set out here.

Structures are written as SMILES. Records with an inconclusive call do not appear. Calls of active or inactive are those of the source. Rule for the calls: active = hit-call score of the fitted dose curve at least 0.9, where 1 is the maximum; inconclusive = response in the unintended direction; inactive = score below 0.9.

Chain of human Dual Specificity Protein Phosphatase 3 (DUSP3), DUSP3 (gene 1845) (P51452 whole entry, looked up): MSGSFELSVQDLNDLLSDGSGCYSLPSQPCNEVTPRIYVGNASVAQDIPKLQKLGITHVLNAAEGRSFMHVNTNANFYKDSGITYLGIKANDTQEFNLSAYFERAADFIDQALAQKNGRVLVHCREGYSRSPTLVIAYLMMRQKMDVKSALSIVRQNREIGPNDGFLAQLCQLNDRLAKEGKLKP

One test concerns the target human Dual Specificity Protein Phosphatase 3 (DUSP3), DUSP3 (gene 1845) (UniProt P51452). As to the kind of experiment: NVS_ENZ_hDUSP3: NovaScreen (NVS) Enzymatic Assay for human Dual Specificity Protein Phosphatase 3 (DUSP3) (AID 2283152).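 Note: phosphatase activity of recombinant human DUSP3 on a fluorogenic substrate without cells.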 Put shortly:
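Cell-free fluorescence-intensity enzyme activity assay with recombinant protein and substrate; loss of signal fitted relative to DMSO baseline. Primary screen in duplicate at 25 uM, actives then run in concentration series; measured 0 h after dosing.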
`COP(=S)(OC)Oc1c(Cl)cc(C)cc1Cl`: the half-maximal activity concentration (AC50) was 20.9 µM (active).
On the same count and under the same terms, for `CCOP(=S)(OCC)Oc1nc(Cl)c(Cl)cc1Cl` the value was 6.51 µM (active).
As to `COP(=S)(OC)Oc1cc(Cl)c(Cl)cc1Cl`, the AC50 was 11.8 µM (active).

For another test, the target named is human Ephrin type-A Receptor 1 (EphA1), EPHA1 (gene 2041) (UniProt P21709). As to the kind of experiment: NVS_ENZ_hEphA1: NovaScreen (NVS) Enzymatic Assay for human Ephrin type-A Receptor 1 (EphA1) (AID 2283158).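 Note: activity is signal loss versus DMSO meaning EphA1 kinase inhibition.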 The essentials: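 Chemicals first tested in duplicate at 25 uM against recombinant EphA1 with a fluorescent substrate; those passing threshold went to singleton dose-response topping at 50 uM. Activity read 1 h later as mobility-shift fluorescence, loss of signal relative to DMSO.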
Chain of human Ephrin type-A Receptor 1 (EphA1), EPHA1 (gene 2041) (P21709 whole entry, looked up): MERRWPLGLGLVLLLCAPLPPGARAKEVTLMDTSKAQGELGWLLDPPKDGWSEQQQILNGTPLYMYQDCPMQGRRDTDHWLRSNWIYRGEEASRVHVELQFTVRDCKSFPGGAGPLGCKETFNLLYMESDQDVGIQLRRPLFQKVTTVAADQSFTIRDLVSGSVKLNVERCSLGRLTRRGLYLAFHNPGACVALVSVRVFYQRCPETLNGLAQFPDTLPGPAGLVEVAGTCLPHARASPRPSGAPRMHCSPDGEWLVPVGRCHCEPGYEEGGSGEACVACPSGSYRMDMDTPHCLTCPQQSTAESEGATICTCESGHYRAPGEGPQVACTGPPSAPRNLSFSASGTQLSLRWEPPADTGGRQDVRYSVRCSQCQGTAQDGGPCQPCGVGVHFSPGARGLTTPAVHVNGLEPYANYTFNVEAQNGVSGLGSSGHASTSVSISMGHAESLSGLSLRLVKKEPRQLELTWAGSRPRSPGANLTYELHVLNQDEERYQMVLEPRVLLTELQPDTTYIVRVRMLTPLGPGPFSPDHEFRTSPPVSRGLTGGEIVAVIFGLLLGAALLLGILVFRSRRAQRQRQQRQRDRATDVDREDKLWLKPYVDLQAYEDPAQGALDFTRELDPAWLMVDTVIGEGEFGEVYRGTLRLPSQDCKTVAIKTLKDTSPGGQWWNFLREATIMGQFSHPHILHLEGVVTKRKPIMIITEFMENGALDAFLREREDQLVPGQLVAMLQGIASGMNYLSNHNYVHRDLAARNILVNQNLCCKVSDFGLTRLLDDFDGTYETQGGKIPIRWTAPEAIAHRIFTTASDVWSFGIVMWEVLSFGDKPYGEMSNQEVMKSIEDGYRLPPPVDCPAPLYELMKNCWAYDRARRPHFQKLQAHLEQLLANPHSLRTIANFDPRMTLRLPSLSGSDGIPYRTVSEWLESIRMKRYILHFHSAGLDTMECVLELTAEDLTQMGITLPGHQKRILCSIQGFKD
With `COP(=S)(OC)Oc1c(Cl)cc(C)cc1Cl`, the call was inactive.
On the same count and under the same terms, next, `CC(Br)C(=O)O` (centres undefined): “inactive”; `COc1cccc(C=O)c1`: “inactive”.
For `Nc1ccc(-c2ccc(N)c(Cl)c2)cc1Cl`, the AC50 was 1.28 µM (active).
For the molecule `C(=NC1CCCCC1)=NC1CCCCC1`, the result was inactive.
`CCCCCCCCC(=O)NCc1ccc(O)c(OC)c1`: the molecule was called inactive.
Same read-out and setting: for `Nc1cccc(Cl)c1` the value was “inactive”.
Consider `NC(=S)Nc1ccccc1`, for which the half-maximal activity concentration (AC50) was 41.6 µM (active).
As to `COP(=S)(OC)Oc1cc(Cl)c(Cl)cc1Cl`, the outcome was inactive.
Still for that read-out and setting: next, `O=[N+]([O-])c1ccc2c3c(cccc13)CC2`: “inactive”; `CCc1ccccc1N`: “inactive”.
